Bioassay records deposited in PubChem by The Scripps Research Institute Molecular Screening Center.
LEDGF integ inh = blocks HIV-1 LEDGF/p75-dependent DNA integration; inhibition, % at 3.7 µM; 0.64% of 370,000 active; TR-FRET IN-LEDGF/p75 DNA integration, Eu/Cy5;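 active means inhibition above the screen-wide mean plus 3 SD, cut at about 13% in these data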;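 further: signal is the Cy5 over europium emission ratio at 671 and 618 nm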
MBD2 inh = inhibitors of human MBD2 binding to methylated oligonucleotide. TR-FRET. inhibition, % at 4.4 µM. 0.31% of 370,000 active. AID 686964; in the data active means inhibition above about 13%
PLC-beta3 inh = PLC-beta3 (human) inhibition, primary screen | Q01970 | Purified PLC-beta3, fluorogenic substrate, fluorescence | inhibition, % at 12.2 µM | 0.18% of 370,000 active; in the data active means inhibition above about 11%
PLCg1 inh = inhibitors of human phospholipase C gamma1 | inhibition, % at 12.2 µM | purified PLC-gamma1, fluorogenic substrate, fluorescence | AID 720700 | 0.84% of 370,000 active | P19174; in the data active means inhibition above about 9.5%
UHRF1 binding = blocks human UHRF1 binding to methylated DNA. Q96T88. UHRF1 binding to methylated oligo, TR-FRET. inhibition, % at 4.4 µM. 0.75% of 370,000 active; in the data active means inhibition above about 21%;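 further: UHRF1 SRA domain binding a hemimethylated CpG hairpin DNA probe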
Target sequence (Q96T88 whole entry, looked up, the tested form may be a part): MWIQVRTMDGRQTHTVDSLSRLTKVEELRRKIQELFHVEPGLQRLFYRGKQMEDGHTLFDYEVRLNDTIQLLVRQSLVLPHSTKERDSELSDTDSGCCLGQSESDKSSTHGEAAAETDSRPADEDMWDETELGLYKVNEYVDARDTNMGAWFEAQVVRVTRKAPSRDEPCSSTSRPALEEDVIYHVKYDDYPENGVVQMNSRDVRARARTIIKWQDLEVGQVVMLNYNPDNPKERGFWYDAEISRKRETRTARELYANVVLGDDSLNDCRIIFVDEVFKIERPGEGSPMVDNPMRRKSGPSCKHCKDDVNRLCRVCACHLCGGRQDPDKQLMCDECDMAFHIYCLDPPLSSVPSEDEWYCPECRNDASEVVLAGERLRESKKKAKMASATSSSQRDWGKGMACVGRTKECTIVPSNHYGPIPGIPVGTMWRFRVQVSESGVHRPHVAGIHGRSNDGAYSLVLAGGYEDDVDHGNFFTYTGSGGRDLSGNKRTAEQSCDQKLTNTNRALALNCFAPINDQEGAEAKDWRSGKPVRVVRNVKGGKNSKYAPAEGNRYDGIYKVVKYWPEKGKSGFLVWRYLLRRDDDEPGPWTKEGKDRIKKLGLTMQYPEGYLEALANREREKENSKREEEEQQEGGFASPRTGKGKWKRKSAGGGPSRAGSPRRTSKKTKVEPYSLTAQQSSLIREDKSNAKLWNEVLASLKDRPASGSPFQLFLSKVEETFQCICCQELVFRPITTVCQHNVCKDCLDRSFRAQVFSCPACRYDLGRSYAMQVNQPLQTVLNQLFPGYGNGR
Of the large screens only hits and unclear results are named; the others gave an inactive call. An excerpt weighted towards active compounds, which were near 2.3% of everything screened.

Cc1cccc(C)c1-n1nnnc1C(c1ccnc2ccccc12)N1CCN(CCN(C)C)CC1 (configuration not stated)	none
O=C(Nc1ccc2cn[nH]c2c1)c1c(Cl)cccc1Cl	UHRF1 binding 22
C[C@@H]1CN([C@H](C)CO)S(=O)(=O)c2ccc(Br)cc2O[C@@H]1CN(C)Cc1ccc(-c2ccccc2)cc1	UHRF1 binding 20.9
C#CCNC(=O)C[C@@H]1C(=O)N(CC=C)/C2=C/CCCCC[C@]21C(=O)OCC	none
CC(C)N1CCc2c(sc(NC(=S)NC(=O)c3ccccc3)c2C#N)C1	MBD2 inh 21
COc1ccccc1NC(=O)CSc1nnc(CCC(=O)Nc2ccccc2F)n1C	UHRF1 binding 21
CC(C)CC(=O)Nc1cccc(C(C)O)c1 (configuration not stated)	UHRF1 binding 21
O=C(Nc1ccc(NC(=O)c2cc([N+](=O)[O-])ccc2N2CCOCC2)cc1)c1cccs1	UHRF1 binding 22.7
Nc1cc2nsnc2cc1Br	LEDGF integ inh 48
CCNC(=O)/C=C1\NC(C)(C)Cc2c1ccc1ccccc21	UHRF1 binding 22
Cc1cccc(C(=O)Nc2cccc(Br)c2)c1[N+](=O)[O-]	none
Cc1nn(-c2ccccc2)c(Cl)c1C(=O)NCc1ccccc1F	none
Cc1c(NC(=O)c2ccc(Cl)nc2)cccc1-c1nc2cccnc2s1	UHRF1 binding 22
Cc1nn(C)c(C)c1N1C(=O)c2cccc3c(N)ccc(c23)C1=O	none
CN(C)CC(=O)N[C@H]1C[C@@H]2O[C@H](CO)CC[C@@H]2O[C@@H]1CCc1ccc(-c2ccc(F)cc2)cc1	none
COc1ccc(CNC2CCC23CCC(c2ccccc2)CC3)cc1OC (configuration not stated)	none
Fc1ccccc1/C=N/Nc1ncnc2nc[nH]c12	PLCg1 inh 9.8
CCn1c(=O)cc(SCC(=O)NCCCN2CCN(c3ccc(F)cc3)CC2)c2ccccc21	UHRF1 binding 21.4
CCOC(=O)c1cc(-c2ccccc2)sc1NC(=O)CN1C(=O)NC(CC)(c2ccc(F)cc2)C1=O (configuration not stated)	UHRF1 binding 24
COc1ccc(Cn2cc(CN3[C@H](CC(C)C)COc4cc(Br)ccc4S3(=O)=O)nn2)cc1	none
CCCCN1C(=O)C(CC(=O)NCc2cccc3ccccc23)CC(C(=O)N2CCOCC2)=C1C (configuration not stated)	UHRF1 binding 22
CCC1CCc2sc(C(=O)N(C)CC(=O)Nc3cccc(OC)c3)cc2C1 (configuration not stated)	UHRF1 binding 66
Cc1ccccc1C(=O)NC1CCCCN(Cc2cccc(Cl)c2)C1=O (configuration not stated)	none
NC(=O)C1CCN(c2nc(-c3ccc4c(c3)CCO4)cs2)CC1	none
CC(=O)[C@@]1(O)Cc2c(O)c3c(c(O)c2[C@H](O[C@H]2C[C@H](N)[C@H](O)[C@H](C)O2)C1)C(=O)c1ccccc1C3=O	MBD2 inh 106, UHRF1 binding 95
COCCCNc1nc2cc(OC)c(OC)cc2c2nc(-c3ccccc3)nn12	none
COc1cc(NC(=O)CN2C(=O)COc3ccccc32)cc(OC)c1	UHRF1 binding 21
COc1ccc(C2C(C(=O)Nc3cc(OC)c(OC)c(OC)c3)CCC(=O)N2c2ccc(OC)cc2)cc1 (configuration not stated)	none
CSc1nc2c(c(=O)[nH]1)C(c1ccc(C(F)(F)F)cc1)CC(=O)N2 (configuration not stated)	none
O=C(Cn1nnc(-c2ccccc2F)n1)Nc1ccc(F)cc1F	none
CC(C)C(CCNC1CCN(C)CC1)c1ccc(Cl)cc1 (configuration not stated)	none
O=C(/C=C/c1cccc(Br)c1)N1CCN(c2cccc(C(F)(F)F)c2)CC1	UHRF1 binding 23.9
O=C(COC(=O)c1ccccc1Nc1ccccc1)NCc1ccco1	UHRF1 binding 21
CN1CCN(C2CN(Cc3cn(Cc4ccc(C(F)(F)F)cc4)nn3)S(=O)(=O)C2)CC1 (configuration not stated)	UHRF1 binding 25
NS(=O)(=O)c1ccc(CNC(=O)C2(c3ccc(Cl)cc3)CC2)cc1	none
COc1ccccc1NC(=O)Nc1nc(C(N)CCc2ccccc2)cs1 (configuration not stated)	PLCg1 inh 11.4
COCC1CCCCN1C(=O)c1cccc(OC2CCN(S(C)(=O)=O)CC2)c1 (configuration not stated)	UHRF1 binding 31
CCOC(=O)CNc1ncc([N+](=O)[O-])cc1C#N	none
CN(C)c1nc(N(C)C)nc(N(C)C)n1	PLCg1 inh 9.6
Cc1nn(C)c(C)c1N1C(=O)c2cccc3c(Br)ccc(c23)C1=O	UHRF1 binding 21.7
CCCn1c(N)c(N(CCOC)C(=O)c2cc(-c3ccco3)nc3ccccc23)c(=O)[nH]c1=O	none
Cc1cc(NC(=O)CSc2nc(-c3ccccc3Cl)nc3c2c(=O)n(C)c(=O)n3C)no1	UHRF1 binding 23
O=C(COc1ccccc1Br)N1CCN(C(=O)c2cccs2)CC1	PLCg1 inh 13.6
CCOC(=O)C1(C(=O)OCC)Cc2c([nH]c3ccccc23)[C@]2(N1)C(=O)N(C)c1ccc(Br)cc12	PLCg1 inh 10
O=C(Nc1nc(-c2ccco2)c(-c2ccco2)s1)c1cnccn1	LEDGF integ inh 48, UHRF1 binding 40
CCCCCN1CCCCC(NC(=O)C(C)(C)C)C1=O (configuration not stated)	none
COc1cc2c(NCCCCCO)ncnc2c(OC)c1OC	none
Cn1c(/C=C/c2ccc(Cl)cc2)c([N+](=O)[O-])c(=O)n(C)c1=O	UHRF1 binding 21
Cc1ccc(Cl)c(OCC(=O)Nc2ccc3c(c2)OCCO3)c1	none
COc1cccc(N2CC(NC(=O)c3cccc4ccccc34)CC2=O)c1 (configuration not stated)	UHRF1 binding 34
O=C(NCCO)c1ccc2nc(-c3ccco3)c(-c3ccco3)nc2c1	LEDGF integ inh 77, UHRF1 binding 42
COC(=O)[C@H]1C[C@@]2(C)c3ccccc3N(S(=O)(=O)c3ccccc3)[C@H]2N1	none
Cc1ccc(S(=O)(=O)N2C[C@]3(O)C[C@@H]4C(=O)N(c5ccccc5)C(=O)[C@@H]4C[C@]3(OC(=O)NCc3ccccc3)C2)cc1	UHRF1 binding 22.6
Cc1ccc2nc(-c3ccc(F)cc3)c(Cc3cccc(F)c3)n2c1	none
O=C1C(SCCO)=C(SCCO)C(=O)c2ccccc21	LEDGF integ inh 29
CCN(CC(=O)Nc1c(F)cccc1F)C(=O)CNC(=O)c1sc2ccccc2c1Cl	none
Cc1cc(C(=O)COC(=O)c2ccc(O)cc2)c(C)n1-c1ccccc1F	UHRF1 binding 21.2
Clc1ccc([C@H]2OC[C@@]3(CNC4CCCCC4)CS[C@H](c4ccc(Cl)cc4)N23)cc1	none
Cc1cc2c(cc1C)C(c1ccccc1Br)CC(=O)N2 (configuration not stated)	UHRF1 binding 23
CCC(C)NC(=O)C1CCN(S(=O)(=O)c2ccc3c(c2)CC(C)N3C(C)=O)CC1 (configuration not stated)	none
